# From PubChem BioAssay
# HP1b binding inh: HTS for Inhibitors of HP1-beta Chromodomain Interactions with Methylated Histone Tails; Chromobox protein homolog 1 (Homo sapiens), P83916; AlphaScreen HP1-beta / biotin-H3K9me3 peptide binding; Potency, µM (titrated, usually from 114 µM), for the others: top-dose activity change, negative = inhibition, usual class: inhibitors; actives 0.56% (n = 390,000); AID 540317, 2011; note: nearly all actives have a fitted effect of over 70% in size
# Target sequence (P83916 whole entry, looked up): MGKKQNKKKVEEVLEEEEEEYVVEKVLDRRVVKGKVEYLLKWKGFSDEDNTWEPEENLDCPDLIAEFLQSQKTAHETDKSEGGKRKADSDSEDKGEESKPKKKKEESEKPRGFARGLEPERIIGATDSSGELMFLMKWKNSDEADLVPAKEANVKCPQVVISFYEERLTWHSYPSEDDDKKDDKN
#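 HP1-beta protein (50 nM final) preincubated 30 min at room temperature with biotinylated H3(1-18)K9me3 peptide (50 nM) in PBS pH 7.4, 0.01% Tween-20, then compound added for 30 min. AlphaScreen streptavidin donor/nickel chelate acceptor beads (10 ug/mL final), 30 min dark, luminescence read.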
# ALOX12 inh: Primary qHTS assay for inhibitors of human arachidonate 12S-lipoxygenase (ALOX12): Round 2. Polyunsaturated fatty acid lipoxygenase ALOX12 (Homo sapiens), P18054. purified 12hLO, xylenol orange hydroperoxide absorbance. Potency, µM (series often up to 108 µM), inactives show at the top dose activity change, negative = inhibition, actives largely listed as inhibitors. actives 1.1% (n = 580,000). AID 1671190, 2021; note: % is set by controls: 0 for no effect and ±100 for the full control effect
#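 Hydroperoxide product was detected by ferrous iron/xylenol orange as the 573 to 405 nm absorbance ratio. Arachidonic acid at 40 uM (final) was turned over for 30 min at room temperature by 150 nM human 12hLO, pH 7.0 Hepes buffer, after 15 min compound preincubation.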
# PLK1 PBD inh: qHTS for Inhibitors of PLK1-PDB (polo-like kinase 1 - polo-box domain): Primary Screen. actives 2.8% (n = 360,000). AID 720504, 2013. Plk1 PBD binding of FITC phosphopeptide, fluorescence polarization. Potency, µM, inactives show max response, negative = inhibition, hits mostly inhibitors; note: series mostly up to about 57 µM; % is set by controls: 0 for no effect and ±100 for the full control effect; nearly all actives have a fitted effect of over 65% in size
# G9a block: qHTS Assay for Inhibitors of Histone Lysine Methyltransferase G9a | G9a H3K9 monomethylation, AlphaScreen, 2 h | Potency, µM (titrated, usually from 102 µM), inactives show at the highest dose activity, negative = inhibition, usual class: inhibitors | actives 8.8% (n = 350,000) | AID 504332, 2011; note: % is set by controls: 0 for no effect and ±100 for the full control effect; nearly all actives have a fitted effect of over 75% in size
# Target sequence (Q96KQ7 913-1193 limits assumed): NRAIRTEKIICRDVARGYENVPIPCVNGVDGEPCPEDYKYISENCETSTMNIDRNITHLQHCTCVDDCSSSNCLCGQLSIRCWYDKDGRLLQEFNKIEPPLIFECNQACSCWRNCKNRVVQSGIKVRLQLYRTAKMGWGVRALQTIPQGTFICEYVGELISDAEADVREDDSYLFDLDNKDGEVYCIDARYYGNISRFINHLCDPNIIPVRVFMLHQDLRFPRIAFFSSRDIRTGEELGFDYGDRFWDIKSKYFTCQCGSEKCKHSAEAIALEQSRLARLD
#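 Enzyme 20 nM + cpd, 15 min RT; add b-H3K9 pep 500 nM / SAM 20 uM; 2 h RT; anti-H3K9me1 Ab 0.5 ug/mL + SA donor / anti-rabbit acceptor beads 20 ug/mL each, 10 min; AlphaScreen read.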
# BAZ2B inh: qHTS Assay for Inhibitors of BAZ2B; AlphaScreen BAZ2B-H3K14Ac peptide displacement; Potency, µM (series often up to 114 µM), inactives show top-dose activity change, negative = inhibition, usual class: inhibitors; actives 4.4% (n = 360,000); note: % is set by controls: 0 for no effect and ±100 for the full control effect; nearly all actives have a fitted effect of over 60% in size
#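 AlphaScreen displacement of biotin-H3(5-23)K14Ac peptide (50 nM final) from BAZ2B (50 nM final) in PBS pH 7.4, 0.01% Tween-20; complex preformed 30 min RT, then compounds (top 110 uM) 30 min RT, beads 20 min dark.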
# JMJD2A Tudor inh: qHTS Assay for Inhibitors of JMJD2A-Tudor Domain. AID 504339, 2011. Potency, µM (series often up to 114 µM), without a hit: at the top dose activity change, negative = inhibition, hits mostly inhibitors. AlphaScreen JMJD2A-Tudor / H3K4me3 peptide binding. Lysine-specific demethylase 4A (Homo sapiens), O75164. actives 4.4% (n = 390,000); note: % is set by controls: 0 for no effect and ±100 for the full control effect; nearly all actives have a fitted effect of over 50% in size
# * = called active by the depositor; i = inactive; ? = inconclusive; nt = no result given; [ ] = dose if it differs, or a comment. Most compounds without a hit are left out; they make up all but 9% or so of the library. Calls come from the whole dose curve; as a rule, active = well fitted curve in the direction sought with a large enough effect; inconclusive = small, poorly fitted or top-dose-only effect, or another doubt; inactive = no such curve, though single readings can be large; an effect the other way counts as inactive or inconclusive. Potency is the fitted concentration of half-maximal effect.
SMILES,HP1b binding inh,ALOX12 inh,PLK1 PBD inh,G9a block,BAZ2B inh,JMJD2A Tudor inh
CC[C@]12c3[nH]c4ccc(Cl)cc4c3CCN1C(=O)[C@@H](CC(=O)NCC13CC4CC(CC(C4)C1)C3)C[C@@H]2C(=O)N1CCN(C(=O)C2CC2)CC1,7%,40µM*,-18%,nt,nt,?
COc1ccccc1NS(=O)(=O)c1cc(C(=O)NCc2ccco2)ccc1C,7%,-27%,-2%,-42%[59 µM],-31%,50µM*
N#C/C(=C\c1ccc(O)c(O)c1)C(=O)NCCc1ccccc1,?,?,-6%,9.5µM*,11µM*,?
O=[N+]([O-])c1ccc(N2CCN(CCO)CC2)cc1Sc1ccccn1,1%,-7%,-7%,-5%,-19%,-5%
CN1C(=O)CSc2ccc(C(=O)O)cc21,54%,i,-11%,?,0%,-17%
CCOC(=O)C1=C(O)C(=O)N(c2ccc(S(N)(=O)=O)cc2)C1c1ccc([N+](=O)[O-])cc1 (stereo not drawn),14%,?,30µM*,?,-13%,-25%[11.4 µM]
CCc1ccc(S(=O)(=O)/N=C2\C=C(Nc3cccc(C(=O)O)c3)C(=O)c3ccccc32)cc1,?,-16%,38µM*,14µM*,10µM*,18µM*
COc1ccccc1OCC(=O)N/N=C1\CCCCc2ccccc21,-5%,-2%,7%,-21%,-19%,-16%
O=C(O)c1ccc(CSc2nc3ccccc3[nH]2)cc1,65%,0%,6%,-18%,-4%,-1%
Cc1cc(C)nc(N(C#N)CCOc2ccc(Cl)cc2)n1,60%,442%,-12%,-14%[59 µM],90%,35%
Cc1ncc(CN2CCCC(C(=O)Nc3ccc(-c4cccc(F)c4)cc3)C2)cn1 (stereo not drawn),24%,?,3%,22%,-27%,-20%
Cc1cc(C(=O)NC2CCS(=O)(=O)C2)c2ccc(F)cc2n1 (stereo not drawn),nt,-6%,nt,nt,nt,nt
CCC(c1nnnn1Cc1ccccc1)N1CCN(c2ccccc2)CC1 (stereo not drawn),8%,0%,-3%,-10%[12.7 µM],-14%,-24%
O=C(O)C1=C[C@@H](c2ccc(F)cc2)C[C@@H](OCCCCO)O1,21%,489%,-18%,?,79µM*,?
O=C(Nc1ccc(F)cc1F)N1CCN(C/C=C/c2ccccc2)CC1,21%,-22%,-2%,-5%,-1%,-23%
CCOc1ccc(-n2nc3ccc(NC(=O)Cc4ccccc4)cc3n2)cc1,-8%,-26%,nt,-36%[59 µM],-1%,-15%
O=c1c2nc(Nc3cccc(F)c3)ccc2ncn1-c1cccnc1,nt,82%[176 µM],nt,nt,nt,nt
S=C(NCCC(c1ccccc1)c1ccccc1)Nc1ccccc1,nt,35µM*,nt,nt,nt,nt
COc1ccccc1NC(=O)Cc1ccsc1,47%,-7%,0%,5%,-2%,-4%
CCN(CCO)Cc1cc(=O)oc2c(C)c(C)ccc12,-1%,?,-13%,50µM*,5%,-15%
Oc1ccccc1C=NN1CCCCCC1,?,-7%,3%,nt,nt,45µM*
Clc1ccc(C2NCCc3sccc32)cc1 (stereo not drawn),20%,-1%,-16%,2%,-1%,-10%
CCOCCOC(=O)C1=C(C)N(C)C(=O)NC1c1ccccc1Cl (stereo not drawn),18%,-4%,3%,-6%,?,15%
CCOc1ccc(S(=O)(=O)NN=C2CCN(C(C)=O)CC2)cc1,37%,7%,-4%,50µM*,2%,-12%
CCOc1ccc2nc(SCC(=O)N3CCCc4ccccc43)sc2c1,53%,-21%,-4%,41%[59 µM],7%,60%
CCN(CC)c1nc2ccccc2n(Cc2cccc(OC)c2)c1=O,150%,5%,0%,97%[59 µM],105%,109%
